FBW7 act = human FBW7 E3 ligase activation, primary screen; actives 0.13% (n = 650,000); AlphaScreen FBW7–phospho-cyclin E peptide binding, activator screen; Q969H0; normalized activity (activation), % at 26.1 µM; in the data active = normalized activity above about 1.9%;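 also: purified mutant Fbw7 with reduced substrate affinity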
GPR151 activ = activates the human receptor GPR151; PathHunter beta-arrestin GPR151 cells, luminescence; activation, % at 11.2 µM; actives 1% (n = 650,000); AID 1508602; in the data active = activation above about 4.9%;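 also: 0% = median of compound wells and 100% = cells with positive control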
MITF inh = inhibitors of human MITF; inhibition, % at 2.6 µM; actives 0.91% (n = 650,000); AlphaScreen MITF homodimerization, bead proximity signal; in the data active = inhibition above about 50%;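 also: 0% = vehicle wells with protein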
Target sequence (O75030 whole entry, looked up): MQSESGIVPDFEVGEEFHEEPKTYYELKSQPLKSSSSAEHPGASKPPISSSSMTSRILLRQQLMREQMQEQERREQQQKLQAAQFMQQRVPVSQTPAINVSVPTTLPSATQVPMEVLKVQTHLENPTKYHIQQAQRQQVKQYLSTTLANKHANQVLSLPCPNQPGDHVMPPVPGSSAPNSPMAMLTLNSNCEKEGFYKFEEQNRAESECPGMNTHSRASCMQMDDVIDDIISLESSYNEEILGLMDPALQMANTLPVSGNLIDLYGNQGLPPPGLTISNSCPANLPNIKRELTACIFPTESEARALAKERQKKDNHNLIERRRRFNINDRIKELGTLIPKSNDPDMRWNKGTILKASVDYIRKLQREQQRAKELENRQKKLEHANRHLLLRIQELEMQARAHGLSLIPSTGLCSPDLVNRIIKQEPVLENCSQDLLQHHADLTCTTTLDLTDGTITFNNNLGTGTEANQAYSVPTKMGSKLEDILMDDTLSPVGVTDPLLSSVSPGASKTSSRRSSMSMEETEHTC
TEAD-YAP block = TEAD-YAP interaction inhibition; HEK-TIYL cells, TEAD-Gal4/YAP UAS-luciferase luminescence; inhibition, % at 9.12 µM; actives 1.4% (n = 640,000); in the data active = inhibition above about 32%;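 also: 0% = median of test compound wells and 100% = reference inhibitor wells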
* marks the source's active call; other numbers are inactive results. This is a sample that favours compounds with a hit; in the whole collection about 3.5% have one here.

SMILES	FBW7 act	GPR151 activ	MITF inh	TEAD-YAP block
O=C(CC1C(=O)N(CCc2ccccc2)C(=S)N1CCc1ccccc1)Nc1ccc(F)cc1 (centres undefined)	0	1	10	15
COc1cc(CO)ccc1OCc1cccc(C(=O)O)c1	0	-10	9	74*
COc1ccc(-c2nc3ccccc3c(=O)n2-c2nc3ccccc3n2C)cc1	0	0	-9	88*
CCOC(=O)c1c(C)[nH]c(C(=O)C(C)Nc2ccccc2OCC)c1C (centres undefined)	0	0	5	-3
CCOC(=O)C1(CCCc2ccccc2)CCN(C(=O)CCn2cnnn2)CC1	0	1	7	1
CCOC(=O)C1=C(C)N=c2s/c(=C/c3ccc(OCCOc4cccc(C)c4)c(OCC)c3)c(=O)n2C1c1ccc(OC)cc1 (centres undefined)	0	0	-1	4
Cc1nc2c(ccc3nc(NC(=O)CCc4ccccc4)sc32)s1	0	2	-8	48*
CCOc1ccc(-c2nc3cc(NC(=S)NC(=O)c4cc5ccccc5o4)ccc3o2)cc1	0	0	-3	-3
C=CCn1c(SCCCC)nc2c1c(=O)[nH]c(=O)n2C	0	2	-6	-3
C=CCN1C(=O)c2oc3ccccc3c(=O)c2C1c1ccc(O)c(OC)c1 (centres undefined)	0	1	2	-4
O=C(Nc1ccc(-c2cn3ccsc3n2)cc1)c1cccnc1Cl	1	-1	10	46*
O=C1OC2(CCCCC2)OC(=O)C1=Cc1ccc(Br)o1	0	-1	74*	-4
COc1ccc(C(=O)Nn2c(SCC(=O)NC3CCCCC3)nc3ccccc3c2=O)cc1	0	-1	9	81*
CC(NC(=O)c1ccc2c(c1)S(=O)(=O)c1ccccc1C2=O)c1ccc(F)cc1 (centres undefined)	0	0	2	-5
COc1ccc(CN2CCN(Cc3ccccn3)CC2)cc1	0	1	43	-3
COc1ccc(-c2c(C)nn(-c3ccccc3)c2/N=C/N2CCOCC2)cc1OC	0	-2	-3	-9
CCOc1ccc(C(=O)Nc2cccc(C)n2)cc1	0	-9	9	43*
O=C(NNC1CC(=O)N(CCc2ccccc2)C1=O)c1ccc(Cl)cc1Cl (centres undefined)	0	1	7	4
O=C(/C=C/c1cccs1)NC(=S)NNC(=O)c1ccccc1O	-1	4	40	81*
CCOC(=O)c1ccc2c(c1)[C@@H]1C=CC[C@@H]1[C@H](c1ccc(C(=O)O)cc1)N2	-1	-1	52*	7
CCN1CCN(C2CC(=O)N(c3ccc(Cl)cc3)C2=O)CC1 (centres undefined)	0	0	-1	-6
COc1ccc(CCNC(=O)c2cn(C)c(=O)c3c2c2ccccc2n3C)cc1OC	0	-1	10	9
Cn1cc(-c2ccc3cnc(Nc4ccc(-n5cnc(N6CCOCC6)n5)cc4)nc3c2Cl)cn1	0	0	6	56*
O=C(CCl)N(CC1=CCSC1)c1ccccc1	0	0	6	47*
CC(C)(C)c1ccc(C(=O)Nc2nc3ccccc3s2)cc1	0	1	10	39*
SMILES	FBW7 act	GPR151 activ	MITF inh	TEAD-YAP block
CCC1SC(CC)C(=O)N(CC(=O)Nc2c(C)cc(C)cc2C)C1=O (centres undefined)	0	1	14	14
CS(=O)(=O)N(CC(=O)Nc1cccc(Cl)c1)c1ccccc1	0	1	2	4
COc1ccc2cc3cc(C(=O)NC4CC4)sc3nc2c1	0	-5	-1	74*
COc1ccccc1-n1c(SCC(=O)NCc2ccccc2)nc2c(sc(=S)n2-c2ccc(C)cc2C)c1=O	0	-1	-6	1
COc1ccc(-c2nc(Nc3ccc(NC(C)=O)cc3)c3ncn(-c4ccsc4)c3n2)cc1	0	0	7	43*
CC(Oc1cccc(Cl)c1)C(=O)Nc1ccc(F)c([N+](=O)[O-])c1 (centres undefined)	0	0	9	34*
c1ccc(Nc2nccn3c(-c4ccoc4)cnc23)cc1	0	-5	0	66*
COc1ccc(CCNc2nc(Cl)ncc2C)cc1	0	1	13	42*
COc1cc(-c2cc(NC(=NCc3ccco3)SC)n[nH]2)cc(OC)c1OC	1	0	12	-3
O=C(/C=C/c1cccs1)NCC1CCN(C(=O)/C=C/c2cccs2)CC1	0	1	17	-6
Cc1ccc2[nH]c(C)c(CCNS(=O)(=O)c3cc([N+](=O)[O-])ccc3C)c2c1	0	0	4	3
COc1ccccc1N1CCN(C2CCCN(C(=O)C3CCCCC3)C2)CC1 (centres undefined)	0	0	8	-1
Cc1ccc(-c2ccc3cnc(Nc4ccc(-n5cnc(N6CCOCC6)n5)cc4)nc3c2)cn1	2.3*	0	-1	0
COc1ccc(Nc2c(-c3ccccc3)c(=O)c2=O)cc1Cl	0	1	99*	55*
COc1ccccc1N1CCN(Cc2ccco2)CC1	0	-1	32	-5
O=C(CCc1ccccc1)C1=C(O)C(=O)N(c2ccc(Br)cc2)C1c1ccccc1 (centres undefined)	0	-1	9	7
C/C(CC(=O)Nc1ccc2c(c1)OCCO2)=N\NC(=O)C(=O)Nc1ccccc1	0	-1	-2	-10
CCOC(=O)N1CCN(c2nc(C)nc3sc(C)c(C)c23)CC1	0	0	10	12
COc1cc(-c2nc3ccc(C(=O)NCCc4ccc(C)cc4)cc3nc2-c2cc(OC)c(OC)c(OC)c2)cc(OC)c1OC	1	1	22	38*
CCNc1ncc(C)c(NC2CCN(Cc3ccccc3)CC2)n1	0	2	15	5
CCOCCOC(=O)c1ccc(NC(=O)c2ccc(C(C)(C)C)cc2)cc1	0	0	3	69*
O=C(c1ccc(S(=O)(=O)c2ccc(Br)cc2)c([N+](=O)[O-])c1)N1CCCC1	1	0	15	32*
COC(=O)c1cnn2c(C)c(Cc3ccc(C)cc3)c(C)nc12	0	1	5	43*
CC(=O)c1cccc(Nc2nc(-c3ccc(C)cc3)nc3ccccc23)c1	0	2	0	1
COc1cc(/C=N/O)ccc1OCc1ccc(F)cc1	0	-3	-11	-41
SMILES	FBW7 act	GPR151 activ	MITF inh	TEAD-YAP block
COc1ccc(NC(=O)c2cnc(N3CCN(c4ncccn4)CC3)c3ccccc23)c(OC)c1	0	2	12	50*
Nc1ccc(-c2cnn3c(NCc4ccc5c(c4)OCO5)ccnc23)cc1	2.5*	-1	7	-66
CC(C)(C)OC(=O)N1C(C(=O)O)CSC1c1ccccc1F (centres undefined)	0	0	0	1
CC(C)Oc1nc(-c2ccccc2Cl)nc2ccccc12	0	1	1	4
Cc1nn(-c2ccccc2)c2c1C(c1ccccc1Br)C(C#N)=C(N)O2 (centres undefined)	0	-1	14	-5
O=C(NCCCN1CCOCC1)c1cc(-c2cccs2)nc2ccccc12	0	0	-5	14
CCc1c(-c2ccccc2)n(CC(O)c2ccccc2)c2nc3c(c(=O)n(C)c(=O)n3C)n12 (centres undefined)	0	3	10	39*
OCCNc1nc(Nc2ccncc2)nc2c1ncn2-c1ccsc1	0	2	13	60*
Cc1cc(S(=O)(=O)O)c(C(C)C)cc1N	4.1*	-1	22	8
COc1cccc(/C=N/Nc2nnc(C)n2N)c1O	0	-1	11	-1

Assay outcomes as filed in PubChem BioAssay.
